In all, about 320,000 compounds went through this assay and about 7,600 (2.4%) were called active. Roughly 3% stayed inconclusive and do not appear here. The call rests on the fitted dose curve; in most records, active means well fitted activation curve with a large enough effect; inconclusive means small, poorly fitted or top-dose-only effect; inactive means no such curve, though single readings can be large or run the other way. The list comes from a sample in which actives are over-represented; it also holds similar structures and randomly drawn compounds. Where a call stands in place of a potency, no number is given.
Potency means the concentration at half of the fitted maximal effect.

The nature of this test: qHTS Assay for NPC1 Promoter Activators. Further: nearly all actives have a fitted effect of over 60% in size.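 On activation: reporter is driven by a mutant NPC1 promoter.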 The note with it: Huh7 NPC1 promoter luciferase reporter, 24 h; series mostly up to 9.22 µM. In a few lines: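 Huh7 reporter cells (NPC1 promoter driving luciferase) are dosed with compound for 24 h at 37 °C, 5% CO2; luciferase detection reagent is then added and luminescence measured after 10 min at ambient temperature.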
Background: In qHTS, concentration-response curves come from the screen itself.
`Cc1ccc(-c2cn(S(=O)(=O)c3cccc([N+](=O)[O-])c3)nc2N)cc1`: the Potency result was “inactive”.

With `COc1ccc(CC(=O)c2ccc(O)cc2O)cc1OC`, the Potency result is “inactive”.

Take `CCOC(=O)N1CCC(NC(=O)c2cnn3ccccc23)CC1`: the Potency entry was “inactive”.

Regarding `COc1ccc(-c2cc(C3CCN(c4ncccc4[N+](=O)[O-])CC3)[nH]n2)cc1`, the Potency entry was “inactive”.

Regarding `COCCN(Cc1ccccc1)C(=O)Cc1ccc(S(=O)(=O)N2CCOCC2)s1`, the Potency entry is “inactive”.

Consider `CCCCn1nc(C(=O)Nc2cccc(C(=O)NC3CC3)c2)c2ccccc2c1=O`, for which the Potency entry is “inactive”.

Regarding `O=C(CSc1nc2ncccc2[nH]1)Nc1ccc2c(c1)OCCO2`, the Potency result was “inactive”.

As to `COc1ccccc1C(=O)NC(=O)COC(=O)C1CC1`, the Potency entry was “inactive”.

`C[C@H](NC(=O)c1ccccc1Cl)C(=O)OCC(=O)N1CCN(c2ccccc2)CC1`: the Potency entry was “inactive”.

Regarding `CN(CC(=O)Nc1ccc(Cl)cc1)CC(=O)Nc1cccc2ccccc12`, the Potency result was “inactive”.

For `CCS(=O)(=O)Nc1ccc(C(=O)NCCSc2ccccc2)cc1`, the Potency entry was “inactive”.

As to `CC(=O)c1cc(C#N)c(N2CC(C)OC(C)C2)nc1C` (configuration not stated), the Potency result was “inactive”.

As to `O=C(COC(=O)c1ccccc1Cl)NC1CCCCCCC1`, the Potency entry is “inactive”.

`CC(NCc1ccccc1OC1CCCC1)c1ccccc1` (configuration not stated): the Potency result is “inactive”.

For the molecule `O=C(NCc1cccnc1)c1cn(-c2ccccc2)nc1-c1cccs1`, the Potency result is “inactive”.

`CN=c1scc(-c2cc(OC)ccc2OC)n1/N=C/c1c(C)[nH]c2ccccc12`: the Potency entry was “inactive”.

Consider `CCCCSc1nnc(-c2ccc(NC(=O)CC)cc2)n1C`, for which the Potency result is “inactive”.

For `O=C(O)c1ccccc1C(=O)Nc1nc(-c2ccccc2)cs1`, the Potency entry was “inactive”.

With `O=C(CSc1ncnc2c1nnn2Cc1ccc(F)cc1)NC1CCCC1`, the Potency entry was “inactive”.

In the case of `O=C(NC(Nc1nc2ccc([N+](=O)[O-])cc2s1)(C(F)(F)F)C(F)(F)F)c1ccccc1`, the Potency entry is “inactive”.

As to `CCOC(=O)CSc1nnc(-c2ccc([N+](=O)[O-])cc2)o1`, the Potency entry was “inactive”.

In the case of `Cc1ccc(NC(=O)CNCc2ccccn2)cc1S(=O)(=O)N(C)C`, the Potency result was “inactive”.

On to `Cc1ccc(Cc2nc(-c3cccc(C)c3)no2)cc1`, for which the Potency is 2820 nM (active).

`CCN1CCN(C(=O)CSc2ccc(C)cc2)CC1`: the Potency entry was “inactive”.

As to `CSc1ccc(C#N)cc1NC(=O)c1cccc(Cl)c1`, the Potency entry was “inactive”.

Turning to `Cc1ccccc1CSCC(=O)NC(=O)NC(C)(C)C`, the Potency result is “inactive”.

On to `Cc1ccccc1OCC(=O)Nc1ccc(S(=O)(=O)N2CCOCC2)cc1`, for which the Potency entry is “inactive”.

In the case of `O=C(Nc1ccc2c(c1)OCCO2)C1CCCN(c2ncccn2)C1` (configuration not stated), the Potency is 398 nM (active).

As to `CC(c1ccccn1)N(C)C(=O)c1ccc2nc(Cc3cccc(Cl)c3)oc2c1` (configuration not stated), the Potency was 3980 nM (active).

Turning to `CN(C)C(CNC(=O)c1ccc(OCc2cn3ccccc3n2)cc1)c1ccco1` (configuration not stated), the Potency result was “inactive”.

For `CCCC(=O)N=c1sc2cccc(F)c2n1C`, the Potency entry was “inactive”.

Consider `COc1ccccc1-c1oc2ccccc2c1C#CCCCCO`, for which the Potency entry was “inactive”.

Turning to `Cn1nc(-c2ccccc2)c(-c2nc(-c3ccc(Cl)cc3)no2)c1Cl`, the Potency entry is “inactive”.

Turning to `COC(=O)CNS(=O)(=O)c1ccc(OC)cc1`, the Potency entry is “inactive”.

As to `Nc1ccn(CC(=O)N2CCN(c3ccccn3)CC2)c(=O)n1`, the Potency result was “inactive”.

Turning to `COCC1CCCN(Cc2nc(-c3ccc4c(c3)OCO4)no2)C1` (configuration not stated), the Potency entry was “inactive”.

Take `Cc1ccc(F)cc1NC(=O)c1ccc2c(c1)OCO2`: the Potency entry was “inactive”.

Regarding `Cc1cc([N+](=O)[O-])ccc1NC(=O)C1CCCO1` (configuration not stated), the Potency entry was “inactive”.

On to `O=c1cc(CCl)nc2scc(-c3ccccc3)n12`, for which the Potency entry is “inactive”.

Turning to `Cc1ccsc1C(=O)N/N=C/c1ccc([N+](=O)[O-])cc1`, the Potency is 3980 nM (active).

For the molecule `Cc1ccc(NC(=O)Nc2ccccc2)c(Br)c1`, the Potency was 3550 nM (active).

In the case of `CCOc1ccc(N/C=C/C(=O)c2cc(OC)c(OC)c(OC)c2)cc1`, the Potency result was “inactive”.

On to `Cc1cccc(-n2ncc(Cl)c(Cl)c2=O)c1`, for which the Potency entry was “inactive”.

As for `CCCCCCCCCCOC(=O)C[N+](C)(C)CC1CCCCC1O` (configuration not stated), the Potency result was “inactive”.

For `Cc1noc(C)c1COc1ccc(C(=O)NCCOc2ccccc2)cc1`, the Potency result was “inactive”.

Regarding `O=C(Nc1ccc(NC(=O)c2cccs2)cn1)c1ccco1`, the Potency is 316 nM (active).

As for `Cc1cc(C#N)c(SCC(N)=O)nc1-c1ccc(F)cc1`, the Potency entry was “inactive”.

`Cc1ccc(OCc2cc(C(=O)N(C)CCc3ccccc3)no2)cc1C`: the Potency is 2820 nM (active).

Turning to `CC(=O)c1sc(N/N=C/c2ccc(C(C)C)cc2)nc1C`, the Potency was 1000 nM (active).

With `Cn1c(=NC(=O)c2cnccn2)sc2ccccc21`, the Potency was 2000 nM (active).

`C=CCN(CC=C)C(=O)CN1C(=O)c2ccccc2C1=O`: the Potency result was “inactive”.

On to `COC(=O)c1ccc(NCC(=O)c2ccccc2)cc1`, for which the Potency is 2510 nM (active).

As to `O=C(Nc1ccc(Br)cn1)c1ccc([N+](=O)[O-])cc1Cl`, the Potency is 2000 nM (active).

As to `CCOc1ccc(S(=O)(=O)NCCC(=O)NCC2CCCO2)cc1` (configuration not stated), the Potency result was “inactive”.

Turning to `CCCCN(C(=O)c1nn(C)c(=O)c2ccccc12)c1c(N)n(CCC)c(=O)[nH]c1=O`, the Potency result was “inactive”.

In the case of `COc1cc(OC)cc(C(=O)NCC(=O)N2CCCCCCC2)c1`, the Potency entry was “inactive”.

As to `O=C(Nc1ccc(Cl)cc1)Nc1nnc(/C=C/c2ccccc2)s1`, the Potency result was “inactive”.

With `COc1cc(CN2CCC(C(N)=O)CC2)ccc1OCc1ccccc1`, the Potency is 3980 nM (active).

On to `COc1ccccc1-c1nn(Cc2ccccc2)cc1C(=O)N1CCN(c2ncccn2)CC1`, for which the Potency entry was “inactive”.

Consider `CCCCCC(=O)Nc1ccc(-c2cn3cccnc3n2)cc1`, for which the Potency entry was “inactive”.

Consider `O=C(CN1C(=O)NC2(CCCCC2)C1=O)N1CCN(C(=O)c2cccs2)CC1`, for which the Potency entry is “inactive”.

`CCC(=O)c1ccc(OCC(=O)OCC(=O)N2CCc3ccccc3C2)cc1`: the Potency result is “inactive”.

Consider `Cc1cc(C(=O)OCC(=O)Nc2ccccc2Cl)c(C)o1`, for which the Potency result is “inactive”.

With `COc1ccc(-c2sc3ccc(OC)cc3c2C#Cc2ccccn2)cc1`, the Potency result is “inactive”.

On to `CCC(=O)Nc1ccc(C(=O)NNC(=O)c2ccc(Cl)cc2)cc1`, for which the Potency result is “inactive”.

In the case of `CC1CCCC(C)N1C(=O)COC(=O)COc1ccccc1C#N` (configuration not stated), the Potency result is “inactive”.

Turning to `Cc1ccc(C(=O)Oc2coc(CSc3nnc(NC(=O)c4cccs4)s3)cc2=O)cc1C`, the Potency result was “inactive”.

For `Brc1ccccc1C1N=C(c2ccccc2)NO1` (configuration not stated), the Potency was 3980 nM (active).

With `CCOC(=O)c1ccc(NC(=O)C2CC(=O)N(c3ccc4c(c3)OCCO4)C2)cc1` (configuration not stated), the Potency entry was “inactive”.

Turning to `CCOc1ncccc1C(=O)OCC(=O)N1c2ccccc2CC1C` (configuration not stated), the Potency result is “inactive”.

Turning to `O=C(NCc1cccnc1)c1cccc(-c2cc3ccccc3oc2=O)c1`, the Potency entry is “inactive”.

Regarding `N#Cc1ccc(CN2CCN(CC(=O)Nc3ccccc3C(=O)NC3CC3)CC2)cc1`, the Potency entry is “inactive”.

These data come from PubChem BioAssay AID485313 (National Center for Advancing Translational Sciences (NCATS), 2010).
